Measurements as given in PubChem BioAssay AID1159580 (chemical genetic matrix, 2015).
Several values for one entry are separate records, joined by “and”; a condition that tells them apart may be missing. Equal values may be shown once. The campaign covered roughly 5,500 compounds. About 2,000 (36%) were called active. Not shown: some 18% with an inconclusive outcome. Rule as the data show it: active = normalized growth mostly below about 0.91 (no sharp cut-off); inconclusive = no clear call, values can overlap the other calls; inactive = mostly above about 0.92. The list shows a part of the results.

Assay: chemical genetic growth profiling, strain panel (AID 1159580);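 also: tested at 20 µM; growth read once vehicle control cultures reached saturation at 30 °C; 1 = growth at the plate median or of vehicle wells; lower values mean less growth of the strain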
Settings: S. cerevisiae deletion strains, growth OD

Measured: normalized growth

Nc1ncn([C@@H]2O[C@H](CO)[C@@H](O)[C@H]2O)c(=O)n1
inactive: locus YAL021C, strain ccr4, active compounds read low 1.01 | locus YAL026C, strain drs2, active compounds read low 0.998 | locus YAL030W, strain snc1, active compounds read low 0.996 | locus YBL061C, strain skt5, active compounds read low 0.987 | locus YBR009C, strain hhf1, active compounds read low 0.992 | locus YBR021W, strain FUR4, active compounds read low 0.999 | locus YBR023C, strain chs3, active compounds read low 1 | locus YBR171W, strain sec66, active compounds read low 0.962 | locus YBR229C, strain ROT2, active compounds read low 1.01 | locus YBR231C, strain swc5, active compounds read low 0.973 | locus YBR279W, strain paf1, active compounds read low 0.995 | locus YCL011C, strain gbp2, active compounds read low 1.01 | locus YCL016C, strain dcc1, active compounds read low 0.987 | locus YCL029C, strain bik1, active compounds read low 1 | locus YCL061C, strain MRC1, active compounds read low 0.989 | locus YCL069W, strain vba3, active compounds read low 0.979 | locus YCR088W, strain abp1, active compounds read low 0.996 | locus YDL005C, strain med2, active compounds read low 0.972 | locus YDL035C, strain GPR1, active compounds read low 1.02 | locus YDL040C, strain nat1, active compounds read low 0.981 | locus YDL074C, strain BRE1, active compounds read low 1.03 | locus YDL101C, strain DUN1, active compounds read low 1.01 | locus YDL134C, strain PPH21, active compounds read low 1.01 | locus YDL185W, strain tfp1, active compounds read low 0.99 | locus YDL192W, strain arf1, active compounds read low 0.994 | locus YDR001C, strain nth1, active compounds read low 0.984 | locus YDR069C, strain doa4, active compounds read low 0.976 | locus YDR101C, strain arx1, active compounds read low 0.996 | locus YDR137W, strain rgp1, active compounds read low 1 | locus YDR159W, strain sac3, active compounds read low 1 | locus YDR162C, strain NBP2, active compounds read low 1.01 | locus YDR195W, strain ref2 0.91 | locus YDR297W, strain sur2, active compounds read low 0.993 | locus YDR318W, strain mcm21, active compounds read low 0.999 | locus YDR334W, strain swr1, active compounds read low 0.989 | locus YDR335W, strain msn5, active compounds read low 0.98 | locus YDR388W, active compounds read low 0.997 | locus YDR392W, strain spt3, active compounds read low 1.02 | locus YDR502C, strain sam2, active compounds read low 1.01 | locus YEL003W, strain gim4, active compounds read low 0.982 | locus YEL037C, strain rad23, active compounds read low 0.992 | locus YEL061C, strain CIN8 (second series), active compounds read low 0.986 | locus YEL061C, strain CIN8, active compounds read low 1.01 | locus YER015W, strain faa2, active compounds read low 0.99 | locus YER016W, strain bim1, active compounds read low 1.01 | locus YER110C, active compounds read low 1.01 | locus YER111C, strain swi4, active compounds read low 0.959 | locus YER155C, strain BEM2 (second series), active compounds read low 0.978 | locus YER155C, strain BEM2, active compounds read low 1.01 | locus YER167W, strain BCK2, active compounds read low 0.996 | locus YFR010W, strain ubp6, active compounds read low 0.983 | locus YGL078C, strain dbp3, active compounds read low 0.992 | locus YGL086W, strain mad1, active compounds read low 1 | locus YGL167C, strain pmr1, active compounds read low 0.987 | locus YGL173C, strain kem1, active compounds read low 0.971 | locus YGL227W, strain vid30, active compounds read low 0.983 | locus YGL240W, strain doc1, active compounds read low 0.951 | locus YGL248W, strain PDE1, active compounds read low 1.02 | locus YGL253W, strain hxk2, active compounds read low 0.989 | locus YGR078C, strain PAC10, active compounds read low 1.03 | locus YGR135W, strain pre9, active compounds read low 0.99 | locus YGR229C, strain SMI1, active compounds read low 1.02 | locus YGR252W, strain gcn5, active compounds read low 0.962 | locus YHR013C, strain ard1, active compounds read low 0.979 | locus YHR027C, strain rpn1, active compounds read low 0.994 | locus YHR030C, strain SLT2, active compounds read low 1.01 and 0.98 | locus YHR079C, strain IRE1 (second series), active compounds read low 0.989 | locus YHR079C, strain IRE1, active compounds read low 0.997 | locus YHR094C, strain hxt1, active compounds read low 0.987 | locus YHR129C, strain ARP1, active compounds read low 1.01 | locus YHR142W, strain chs7, active compounds read low 0.974 | locus YHR200W, strain rpn10, active compounds read low 0.993 | locus YIL066C, strain RNR3, active compounds read low 1.02 | locus YIL073C, strain SPO22, active compounds read low 0.973 | locus YIL125W, strain kgd1, active compounds read low 0.997 | locus YIR030C, strain dcg1, active compounds read low 1 | locus YJL092W, strain hpr5, active compounds read low 0.984 | locus YJL095W, strain BCK1 (second series), active compounds read low 0.972 | locus YJL095W, strain BCK1, active compounds read low 1.03 and 0.98 | locus YJL115W, strain asf1, active compounds read low 0.97 | locus YJL129C, strain trk1, active compounds read low 0.966 | locus YJL134W, strain LCB3, active compounds read low 1 | locus YJL154C, strain vps35, active compounds read low 0.981 | locus YJL164C, strain tpk1, active compounds read low 0.996 | locus YJL166W, strain qcr8, active compounds read low 0.973 | locus YJL168C, strain set2, active compounds read low 0.995 | locus YJL187C, strain SWE1 (second series), active compounds read low 1.03 | locus YJL187C, strain SWE1, active compounds read low 0.983 | locus YJR043C, strain POL32, active compounds read low 1.01
